Shown are actives, neighbours in structure and some others; about 4.1% of the full set was active somewhere.
DAX1 inh-1 – DAX1 (NR0B1) inhibition, primary screen; HEK293T StAR-luciferase reporter, SF-1/DAX-1 repression relief; inhibition, % at 6.8 µM; 370,000 compounds, 1.1% hits; AID 652010;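 active = inhibition above the mean over all tested compounds plus 3 SD, cut at about 3.6% in these data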;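 also: higher inhibition means more luminescence from relief of DAX-1 repression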
ssDAF12 agonist – activates DAF-12 receptor from parasite S. stercoralis. HEK293 ssDAF-12/GRIP1 lit1-tk-luc reporter, luminescence; % of 3 µM dafachronic acid response. activation, % at 6.8 µM. 370,000 compounds, 1% hits;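 active = activation above the mean over all tested compounds plus 3 SD, cut at about 0.9% in these data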
hcDAF12 agonist – activates DAF-12 receptor from parasite H. contortus; 370,000 compounds, 1.4% hits; activation, % at 6.8 µM; HEK293 hcDAF-12 lit1-tk-luc reporter, luminescence; 0% DMSO, 100% Δ7-dafachronic acid;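 active = activation above the mean of all tested compounds plus 3 SD, cut at about 5.5% in these data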
hgDAF-12 ag – agonists of H. glycines DAF-12 nuclear receptor. HEK293 GAL4-hgDAF12 UAS-luciferase reporter, agonist luminescence; normalized to butyrate control. activation, % at 6.8 µM. 370,000 compounds, 1.8% hits;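 active = activation above a cutoff set at the mean of all screened compounds plus 3 SD, cut at about 10% in these data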
DAX1 inh-2 – NR0B1 (DAX1) inhibition; P51843; HEK293 Gal4-DAX1 luciferase reporter, luminescence; inhibition, % at 6.75 µM; 340,000 compounds, 0.99% hits; AID 504766;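 active = inhibition above the mean over all tested compounds plus 3 SD, cut at about 4.2% in these data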;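 also: inhibition shows as a rise in luminescence from relieved DAX1 repression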
Target sequence (P51843 207-470 limits assumed): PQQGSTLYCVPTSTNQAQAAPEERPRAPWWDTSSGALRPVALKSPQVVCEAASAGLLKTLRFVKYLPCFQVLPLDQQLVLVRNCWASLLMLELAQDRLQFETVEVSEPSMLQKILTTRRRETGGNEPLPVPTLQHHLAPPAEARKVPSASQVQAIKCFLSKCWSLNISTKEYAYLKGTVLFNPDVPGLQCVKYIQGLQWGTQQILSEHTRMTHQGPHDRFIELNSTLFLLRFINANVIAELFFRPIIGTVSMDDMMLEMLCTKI
Numbers stand for hits; 0 = inactive; - = no result shown.

SMILES	DAX1 inh-1	ssDAF12 agonist	hcDAF12 agonist	hgDAF-12 ag	DAX1 inh-2
CCC1(c2ccccc2)SC(N)=NC1=O (configuration not stated)	0	0	0	0	6.6
CCOC(=O)C1CSCCS(=O)(=O)N1Cc1ccc(C)cc1 (configuration not stated)	0	0	0	0	-
CCOC(=O)c1c(-c2ccccc2)csc1NC(=O)c1ccc(S(=O)(=O)N2CCOCC2)cc1	0	0	0	11	0
O=S(=O)(CC1NCc2ccccc21)NC1CCCC1 (configuration not stated)	0	0	0	0	-
CC(=O)Nc1ccc(NC(=O)C(C)OC(=O)CC2CCCCC2)cc1 (configuration not stated)	0	0	0	0	0
COCC(=O)Nc1ccc(S(=O)(=O)Nc2nccs2)cc1	0	0	0	0	4.4
c1ccc2c(c1)-c1nc3ccccc3cc1C2N1CCCCC1 (configuration not stated)	4.2	1.4	0	0	0
CN1C2=C(C(=O)CC(C)(C)C2)C(c2cccs2)C2=C1CC(C)(C)CC2=O	0	0	0	0	5.3
Cc1ccc(-n2c(SCC(=O)c3ccc4c(c3)OCO4)nc3ccccc3c2=O)cc1	0	0	0	0	-
COc1cccc(/C=C2\CCc3ccccc3C2=O)c1	0	0	0	14	0
S=C(Nc1ccccc1)Nc1ccc(Br)cc1	0	0	0	0	5.7
NCCCn1c(C(=O)c2cc(Cl)c(N)c(Cl)c2)c2ccc(C(F)(F)F)cc2[n+]1[O-]	0	0	6.5	0	0
O=C(O)Cn1nc(-c2ccccc2)cc1-c1ccccc1	0	0	0	0	0
Cc1ccc(C(=O)NC2CCCCN(Cc3ccc(Cl)cc3)C2=O)c(C)c1 (configuration not stated)	0	0	0	0	-
CC(C)(C)c1ccc(S(=O)(=O)N2CCCC(C(=O)NCc3cccs3)C2)cc1 (configuration not stated)	0	0	0	0	-
O=C(NC1CCCCN(Cc2cccc(Cl)c2)C1=O)c1cccc([N+](=O)[O-])c1 (configuration not stated)	0	0	0	0	-
CCOC(=O)[C@]12CCCC=C1N(Cc1ccc(OC)cc1)C(=O)[C@@H]2CC(=O)NCc1ccc(C)o1	0	0	0	0	-
O=C(Nc1cccc(F)c1)Nc1ccc(Cl)cn1	0	0	0	0	0
CC(C)Oc1ccc(N2CC(C(=O)Nc3ccc4c(c3)OCO4)CC2=O)cc1 (configuration not stated)	0	1.4	0	0	0
CCc1ccc(-c2csc(NC(=O)C3CCCO3)c2C(=O)OC(C)C)cc1 (configuration not stated)	0	0	0	0	0
CCN(CC)c1ccc(N=C2C=CC(=O)C=C2NC(C)=O)cc1	3.9	0	0	0	-
C/C(CCc1ccc2c(c1)OCO2)=N\NC(=O)c1ccccc1	0	2.5	0	11	0
CCC(C)[C@H](NC(=O)N1CC(=O)Nc2ccccc21)C(=O)N[C@@H](C(=O)O)c1ccccc1 (some centres not stated)	0	0	0	0	0
CCCCCCCCN1C(=O)[C@@H](CC(=O)NCC23CC4CC(CC(C4)C2)C3)C[C@@]2(C(=O)OC)C1=C[C@H](C(C)(C)C)O[C@@H]2C	0	0	0	0	-
O=C(Cc1c(F)cccc1Cl)NC1CCN(Cc2ccccc2)CC1	0	0	0	0	0
SMILES	DAX1 inh-1	ssDAF12 agonist	hcDAF12 agonist	hgDAF-12 ag	DAX1 inh-2
COC/C=C/C1=CC2=CC(=O)C(C)(OC(=O)c3cnc4ccccc4n3)C(=O)C2=CN1CCCCO (configuration not stated)	0	0	0	0	4.2
CC1(C)Cc2c(sc3nc(-c4cccs4)n(N)c(=O)c23)CO1	0	0	0	0	0
CC(C)(C)c1ccc(C(=O)NCC(=O)NNC(=O)c2ccccc2O)cc1	0	0	0	0	0
COC(CNC(=O)[C@H](Cc1ccccc1)NC1(C(=O)NC2CCCCC2)CCCC1)OC	-	0	0	0	-
COC(=O)[C@]12C[C@H](CC(=O)NCCCCc3ccccc3)C(=O)N(Cc3ccco3)C1=C[C@H](C1CCCC1)O[C@@H]2C	0	0	0	0	-
CC(C)c1ccc(NC(=O)OC2CCC23CCC(c2ccccc2)CC3)cc1 (configuration not stated)	-	0	0	0	-
C[C@@H]1CN(C(=O)c2cc(COc3cccc(C(F)(F)F)c3)on2)C[C@H](C)O1	0	0	0	11	0
FC(F)Oc1ccccc1/C=N/n1cnc2ccccc21	0	0	0	11	0
CC(=O)c1sc(NC(=O)C2COc3ccccc3O2)nc1C (configuration not stated)	0	0	0	0	0
COc1ccc(COc2cccnc2N)cc1	0	0	0	0	0
CCCCNC(=O)c1ccc2nc(CC)c(N(CC)CCN(C)C)n2c1	0	0.9	0	0	-
Cc1cc(C)cc(C(=O)NCCC(=O)N2CCC3(CC2)NCCc2[nH]cnc23)c1	3.9	0	0	0	0
COC(=O)CC1C(=O)NCCN1C(=S)Nc1ccc(F)cc1 (configuration not stated)	0	0	0	0	5.2
COc1ccc(Cl)cc1-c1nc(SCC(=O)NC(C)C(C)C)n[nH]1 (configuration not stated)	0	0	0	0	7.3
Cc1cc(=O)oc2cc(NC(=O)c3ccccc3C(=O)O)ccc12	0	0	0	0	0
Cc1ccc(C(=O)N2c3ccccc3N=C(c3ccccc3)C2C(=O)NC(C)C)cc1 (configuration not stated)	0	1.0	0	0	-
O=C(COC(=O)COc1ccccc1[N+](=O)[O-])Nc1ccc(S(=O)(=O)N2CCCCC2)cc1	0	1.2	0	0	0
O=C(COc1ccccc1)Nc1ccc(-c2nnc(-c3ccco3)o2)cc1	0	0	6.3	0	0
CCc1nnc(NC(=O)Nc2ccccc2OC)s1	0	0	0	0	0
COc1ccc(/C=C2/C(=O)N(c3ccccc3)N=C2C)cc1Br	0	0	6.4	0	0
COc1ccc(C=O)cc1-c1cc(C(C)=O)c2n(c1=O)CCC2	0	1.3	0	0	-
O=C(Nc1nc(-c2ccccc2)ns1)c1ccncc1	0	0	0	0	8.4
COc1cc(C)c(C(=O)Oc2cc(C)c(C(=O)O)c(O)c2C)c(OC)c1C	0	0	0	0	4.3
CCCC(C)NC(=O)CC1Oc2ccccc2NC1=O (configuration not stated)	0	0	0	0	-
CCCC(=O)N1CCC1(C)C(=O)Nc1cc(-c2ccccc2)nn1C (configuration not stated)	3.9	0	0	12	-
SMILES	DAX1 inh-1	ssDAF12 agonist	hcDAF12 agonist	hgDAF-12 ag	DAX1 inh-2
Cc1cc(N2CCN(CCO)CC2)n2nc(C)nc2n1	0	0	0	0	-
CN(c1ccccc1)S(=O)(=O)c1cccc(C(=O)NCc2ccccc2CN2CCCC2)c1	0	0	0	0	0
Nc1nc(-c2ccc(F)cc2)cs1	0	0	0	0	0
CC(C)NC(=O)c1cc2c(-c3ccc(Cl)cc3)nn(C)c2s1	0	0	0	0	4.4
O=C(NC1CCCC1)C(c1ccc(F)cc1)N(C(=O)c1csnn1)C1CCCC1 (configuration not stated)	0	0	0	0	5.9
Cc1ccccc1-c1nnc(-c2ccccc2C)o1	0	0	0	11	0
COC(=O)C1=C(C)N(C)C(=NCc2ccc(OC)cc2)NC1c1cccc(F)c1 (configuration not stated)	0	0	0	0	-

Source: PubChem BioAssay (The Scripps Research Institute Molecular Screening Center)
